Anthrax LF prot = anthrax lethal factor protease inhibition | multiplex microsphere protease cleavage assay, LF | P15917 | AID 588501 | hit rate 0.12% among 360,000 | inhibition, % at 10 µM; note: plate controls were buffer without enzyme for full effect and enzyme alone for no effect
BoNT-F LC inh = inhibitors of Botulinum neurotoxin F light chain protease | Multiplex microsphere protease cleavage assay, flow cytometry | inhibition, % at 10 µM | hit rate 0.22% among 360,000 | AID 588497; in the data active = inhibition above about 35%, passing the limit was not always enough; inconclusive = no clear call, values can overlap the other calls; note: plate controls were buffer without enzyme for full effect and enzyme alone for no effect
PriA SSB inh = inhibitors of Klebsiella pneumoniae PriA binding to SSB C-terminal tail | AlphaScreen SSBct-PriA binding, biotinylated peptide | inhibition, % at 33 µM | hit rate 0.6% among 430,000; in the data active = inhibition mostly above about 37%, no sharp cut-off; inactive = mostly below about 20%;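 note: plate controls were negative control peptide for no effect and reference peptide for full effect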
MazF activator = activators of E. coli MazEF toxin-antitoxin RNase; P0AE70; FAM/BHQ RNA-DNA oligo cleavage fluorescence, 5 h; activation, % at 20 µM; hit rate 0.32% among 350,000; in the data active = activation above about 50%
Target sequence (P0AE70 whole entry, looked up): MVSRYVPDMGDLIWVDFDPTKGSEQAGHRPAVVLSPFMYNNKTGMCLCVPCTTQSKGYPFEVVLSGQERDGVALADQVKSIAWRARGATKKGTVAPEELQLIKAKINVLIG
Bead autofluor = flagged as autofluorescent in microsphere protease counterscreen; compound autofluorescence counterscreen, microsphere flow cytometry; active compounds read high; fluorescence intensity (test concentration not listed); hit rate 3.1% among 360,000; in the data active = fluorescence intensity above about 16000; inconclusive = no clear call, values can overlap the other calls
BoNT-A LC inh2 = blocks Botulinum neurotoxin A light chain protease; inhibition, % at 10 µM; hit rate 0.17% among 360,000; multiplex microsphere protease substrate cleavage, flow cytometry; AID 588499; note: plate controls were buffer without enzyme for full effect and enzyme alone for no effect
* hit, by the source's call; ? = inconclusive; nt = no result given; + = active, no number. Compounds with a hit are over-represented: about 3.3% of the library has one in this group of screens. Cut-off read from the data, not from the text of the source, unless noted: active = inhibition above about 30%; inconclusive = no clear call, values can overlap the other calls; inactive = below that.

SMILES	Anthrax LF prot	BoNT-F LC inh	PriA SSB inh	MazF activator	Bead autofluor	BoNT-A LC inh2
CSc1ccccc1C(=O)NCC1CCCO1 (configuration not stated)	-2	9	-12	1	18506*	5
Cc1cccc(OCCSc2nnc(-c3ccoc3C)n2C)c1	-1	-1	6	7	20328*	?
CC(C)OC(=O)CSc1ccc([N+](=O)[O-])cc1[N+](=O)[O-]	nt	nt	59*	nt	nt	nt
CC(C)(C)c1nc(N2CCN(C(=O)c3ccco3)CC2)c2nnn(Cc3ccccc3)c2n1	-4	-5	19	-2	8630	0
COC(=O)c1sc2ccccc2c1S(=O)(=O)Nc1ccc2c(c1)OCCO2	nt	nt	17	nt	nt	nt
CCCN1CCCc2cc(CCNS(=O)(=O)CCc3ccc(OC)cc3)ccc21	nt	nt	60*	nt	nt	nt
COC(=O)c1ccc(NC(=O)COc2ccc(S(=O)(=O)N3CCCCC3)cc2)cc1	2	2	-15	-6	23051*	2
O=C(NCc1ccccc1)Nc1ccc(Cl)c(Cl)c1	nt	nt	-11	nt	nt	nt
COc1ccc(OCc2ccc(C(=O)NN)cc2)cc1	-1	-3	-8	-5	19696*	0
Cc1ccccc1-c1nc(CN2CCC(C(=O)NCC3CCCO3)CC2)c(C)o1 (configuration not stated)	-8	-6	13	11	25315*	-4
O=c1[nH]cnc2c1cnn2Cc1cccc(Cl)c1	nt	nt	-7	nt	nt	nt
COc1ccccc1C(=O)NCCn1nc(-c2cccnc2)n(C2CC2)c1=O	nt	nt	-12	nt	nt	nt
O=C(Nc1nc(-c2ccccn2)cs1)C(c1ccccc1)c1ccccc1	nt	nt	37	nt	nt	nt
COc1ccc(CN2CCN(C)CC2)cc1OCc1ccccc1	0	1	7	4	20197*	2
CCc1cccc2c1[nH]c1cc(N)ccc12	nt	nt	7	nt	nt	nt
Cc1nc(-c2ccccc2)sc1C(=O)Nc1ccc(-c2ccc3nncn3n2)cc1	nt	nt	-6	nt	nt	nt
COc1cc(C)c(C)cc1S(=O)(=O)NCCn1nc(-c2ccco2)ccc1=O	nt	nt	-12	nt	nt	nt
c1ccc(-c2nc(-c3ccncc3)n[nH]2)nc1	-5	-12	28	-1	5742	-2
CC1=C(C(=O)NCc2ccccc2)C(c2ccccc2OCC(N)=O)NC(=O)N1 (configuration not stated)	2	0	-6	4	10262	0
O=C(Nc1cccn2ncnc12)c1ccccc1	-2	5	4	1	21325*	3
O=C(C1CC(=O)N(c2ccccc2)C1)N1CCN(C2=NS(=O)(=O)c3ccccc32)CC1 (configuration not stated)	0	0	2	3	23523*	-1
CC(C)Oc1ccc(C(=O)NCc2cccs2)cc1	0	-2	-7	4	23288*	?
Cc1ccc(NC(=O)CN2CCC(C(=O)N3CCN(C(=O)c4ccco4)CC3)CC2)cc1	nt	nt	-13	nt	nt	nt
Cc1ccc(S(=O)(=O)N(CC(=O)NCc2ccc3c(c2)OCO3)C(=O)N2CCN(C)CC2)cc1	nt	nt	-3	nt	nt	nt
Cc1noc(C)c1C(=O)Nc1ccccc1Cc1nc(-c2ccco2)no1	nt	nt	-18	nt	nt	nt
SMILES	Anthrax LF prot	BoNT-F LC inh	PriA SSB inh	MazF activator	Bead autofluor	BoNT-A LC inh2
Cc1nn(C)c(C(=O)N2CCc3ccccc32)c1Cl	-1	0	1	0	21851*	?
C=CCn1c(O)c(C=NN2CCCCC2)c(=O)[nH]c1=O	nt	nt	-12	nt	nt	nt
CN(/C=C/C(=O)C(F)(F)F)Cc1ccccc1	-2	-4	-7	-1	24286*	-2
O=C(NCc1cccs1)c1nnc2n(c1=O)CCN2c1ccccc1	nt	nt	-4	nt	nt	nt
O=C(Cn1nc(C(F)(F)F)c2c1CCC2)N1CCN(c2ccccc2)CC1	-2	-1	-19	1	23434*	-2
CCCOC(=O)CCCN1C(=O)/C(=C2\SC(=S)N(CCCC(=O)OCCC)C2=O)SC1=S	6	?	-15	-1	3940	81*
Cc1ccccc1C(=O)NNC(=O)CCC(=O)Nc1cccc(Cl)c1C	-2	4	-2	-1	1937	1
OC(COc1ccc(Br)cc1)CSc1ccccn1 (configuration not stated)	nt	nt	-30	nt	nt	nt
COC(=O)c1c(NS(=O)(=O)c2cccs2)sc2c1CCCC2	-5	-7	5	12	25083*	-4
Cc1ccc(S(=O)(=O)NCC(=O)OC(C)C(=O)c2ccccc2)cc1 (configuration not stated)	0	-1	3	3	4655	0
COc1ccc(OC)c(-c2ccc(N3CCN(C(=O)C4CCCO4)CC3)nn2)c1 (configuration not stated)	nt	nt	-2	nt	nt	nt
CCN1CCN(Cc2oc(CO)cc(=O)c2O)CC1	-4	2	-11	-5	19271*	?
Oc1ccc2ccccc2c1C1Nc2cccc3cccc(c23)N1	-7	-10	17	11	23653*	-1
COC(=O)CC1=C(C(=O)OC)C2(C(=O)Nc3c(C)cccc32)C(C#N)=C(N)O1 (configuration not stated)	-16	2	-5	-4	20727*	?
O=C(CSc1ncccn1)NCc1ccccc1Cl	-2	-4	5	2	21734*	?
CC(=O)N1CCc2cc(NC(=O)c3ccc(C)cc3)ccc21	-2	-3	-1	4	21491*	-3
CC(C(=O)N1CCC(n2c(=O)[nH]c3ccc(F)cc3c2=O)CC1)n1cccn1 (configuration not stated)	nt	nt	-3	nt	nt	nt
NNc1nccc(Nc2ccccc2C(=O)O)n1	-1	-4	59*	-3	2060	-2
CCOC(=O)c1[nH]c(C)c(C(=O)Nc2ccc(C)c(Cl)c2)c1C	-1	-2	-22	-2	21453*	-2
Cc1nc(C(=O)Nc2nc(-c3ccccn3)cs2)c(C(C)C)s1	nt	nt	68*	nt	nt	nt
Cn1c2ccccc2c2ncn(Cc3ccco3)c(=O)c21	0	1	4	4	19514*	2
CCOc1ccc(N=C(C(C(=O)C(=O)N2CCOCC2)=C(O)c2ccccc2)c2ccccc2)cc1	nt	nt	-16	nt	nt	nt
CCOC(=O)CSc1nnc(NC(=O)c2cccc(S(=O)(=O)N3CCCCCC3)c2)s1	-1	0	-1	3	24044*	0
Cc1cc(C)nc(SCC(=O)Nc2ncc3c(n2)CC(C)(C)CC3=O)n1	0	-3	-16	5	20783*	-1
COc1cc(C2Nc3cccc4cccc(c34)N2)ccc1O	-15	?	5	11	3240	-5
CCN(C(=O)CSc1nc2nc(C)cc(C)n2n1)c1ccccc1	0	5	0	-13	10259	1
Cc1ccc(CNC(=O)CN2C(=O)C3(OCCCO3)c3ccccc32)cc1	-21	40*	-12	4	11499	38*
C=CCc1cc(C=Nn2cnnc2)cc(OCC)c1O	nt	nt	-8	nt	nt	nt
